Most compounds without a hit are left out; they make up all but 11% or so of the library.
15-hLO inh: blocks human 15-lipoxygenase activity. P16050. purified 15hLO-1, xylenol orange hydroperoxide absorbance. Potency, µM (series often up to 57.1 µM), without a hit: at the top dose activity change, negative = inhibition, actives largely listed as inhibitors. hit rate 1.4% among 74,000; note: nearly all actives have a fitted effect of over 55% in size
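Readout: Fe(III)-xylenol orange absorbance, 573-to-405 nm ratio as reaction progress. Enzyme 40 nM purified human 15hLO-1, substrate 50 uM arachidonic acid, 6 min RT after 15 min compound preincubation; Hepes pH 7.5 buffer with Triton X-100.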
HSD17B inh: blocks hydroxysteroid 17-beta dehydrogenase activity; hit rate 7.6% among 75,000; recombinant HSD17B10, NADH fluorescence kinetic; AID 893; Potency, µM (doses to about 57.1 µM), for inactives: top-dose activity change, negative = inhibition, actives largely listed as inhibitors; Q99714;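 note: the protocol describes HADH2 (HSD17B10) and not the HSD17B4 of the title; nearly all actives have a fitted effect of over 70% in size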
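Activity followed as NADH fluorescence increase (ex 360, em 450 nm) every 30 seconds for 4 min, using final 90 uM beta-hydroxybutyryl CoA and 1 mM NAD+. Recombinant His-tagged enzyme, 20 nM, pH 9.0 Tris buffer, 15 min compound preincubation.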
Luciferase inh: blocks Photinus pyralis firefly luciferase activity. P08659. purified firefly luciferase, luminescence, 8 min. Potency, µM (highest dose often 57.1 µM), for inactives: top-dose activity change, negative = inhibition, most hits filed as inhibitors. hit rate 2.2% among 72,000; note: nearly all actives have a fitted effect of over 40% in size
Target sequence (P08659 whole entry, looked up): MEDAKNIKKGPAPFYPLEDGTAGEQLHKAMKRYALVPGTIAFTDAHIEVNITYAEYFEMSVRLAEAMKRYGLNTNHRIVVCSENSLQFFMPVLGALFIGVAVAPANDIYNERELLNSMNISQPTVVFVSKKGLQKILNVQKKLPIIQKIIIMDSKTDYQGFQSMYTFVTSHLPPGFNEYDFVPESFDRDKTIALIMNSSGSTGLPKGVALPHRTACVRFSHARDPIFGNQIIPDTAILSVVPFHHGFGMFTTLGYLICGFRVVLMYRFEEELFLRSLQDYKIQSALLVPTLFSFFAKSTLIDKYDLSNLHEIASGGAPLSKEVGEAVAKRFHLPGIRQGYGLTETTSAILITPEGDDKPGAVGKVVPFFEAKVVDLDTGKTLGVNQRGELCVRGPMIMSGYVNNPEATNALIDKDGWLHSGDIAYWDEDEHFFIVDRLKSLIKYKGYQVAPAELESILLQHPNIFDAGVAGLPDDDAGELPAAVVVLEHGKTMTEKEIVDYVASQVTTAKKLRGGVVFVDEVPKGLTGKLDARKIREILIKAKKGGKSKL
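Compounds were tested as concentration series (qHTS) against purified P. pyralis luciferase with luciferin and 10 uM ATP in 50 mM imidazole pH 7.2, 50 mM KCl, 7 mM MgCl2, 0.01% Tween 20, 0.05% BSA. Luminescence was read after 8 min at ambient temperature.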
HADH2 inh: HADH2 (human) dehydrogenase inhibition; recombinant HADH2, NADH fluorescence, beta-hydroxybutyryl-CoA; Potency, µM (titrated, usually from 57.1 µM), for inactives: top-dose activity change, negative = inhibition, actives largely listed as inhibitors; hit rate 3.4% among 73,000; AID 886; note: nearly all actives have a fitted effect of over 60% in size
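Activity measured as NADH fluorescence gain (360/450 nm), taken as the change between first and last reads of a 4-min kinetic run. Conditions: pH 9.0 Tris buffer, 20 nM E. coli-expressed His-tagged enzyme, 1 mM NAD+, 90 uM beta-hydroxybutyryl-CoA; 15-min compound preincubation.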
Bst PK mod: alters activity of Bacillus stearothermophilus pyruvate kinase. purified pyruvate kinase, luminescence ATP production; ribose 5-phosphate activator present at AC10. hit rate 1.2% among 51,000. Potency, µM; in the data active = potency below about 11 µM; inconclusive = mostly about 12 µM to 25 µM;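 the screen sought inhibitors and activators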;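 note: scaled between full activation by ribose 5 phosphate and full inhibition by luteolin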
ERK AVP block: inhibitors of vasopressin-stimulated ERK signaling pathway; HEK293-V1b, vasopressin-stimulated pERK AlphaScreen; Potency, µM (highest dose often 57.5 µM), without a hit: top-dose activity, negative = inhibition, most hits filed as inhibitors; hit rate 0.99% among 72,000; AID 995; note: nearly all actives have a fitted effect of over 55% in size
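HEK293 cells stably expressing V1b receptor, seeded overnight in 1% FBS, were treated with compounds for 30 min at 37C, then stimulated 5 min with 25 nM vasopressin; phospho-ERK read by AlphaScreen SureFire after lysis.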
Starred values were filed as active, the others as inactive; i = inactive; ? = inconclusive; · = no result shown; [ ] = remark or other dose. Unless noted, calls come from the whole dose curve; as a rule, active = well fitted curve in the direction sought with a large enough effect; inconclusive = small, poorly fitted or top-dose-only effect, or another doubt; inactive = no such curve, though single readings can be large; an effect the other way counts as inactive or inconclusive. Unless noted, % is set by controls: 0 for no effect and ±100 for the full control effect; potency is the fitted concentration of half-maximal effect.

SMILES | 15-hLO inh | HSD17B inh | Luciferase inh | HADH2 inh | Bst PK mod | ERK AVP block
CN(C)CCCO[C@H]1[C@@H]2OC(C)(C)O[C@@H]2O[C@@H]1[C@H](O)CO | 13%[25.6 µM] | -1%[25.6 µM] | 5%[25.5 µM] | 3%[25.6 µM] | · | -19%[25.7 µM]
CCOc1ncccc1C(=O)OCC(=O)N1CC(=O)Nc2ccccc21 | -6% | 1% | 1% | -1% | >57 | -4%
CCCNC(=O)OC[C@@H]1O[C@H](CCO/N=C(\C)CCN2CCCc3nc(C)c(C)cc32)C=C[C@@H]1Oc1ccc(OC)cc1 | -2%[11.4 µM] | -7%[11.4 µM] | 1%[11.4 µM] | 3%[11.4 µM] | · | 18%[11.5 µM]
Cc1nn2c(N)csc2nc1=O | -7% | -14% | 2% | ? | >57 | -21%
Cc1ccc(NC(=O)C(C)N2C(=O)c3ccccc3C2=O)cc1 (stereo not given) | 7% | 10% | 0% | 13% | >57 | -17%
COc1ccccc1-c1cc(C(F)(F)F)nc(N2CCOCC2)n1 | ? | ? | 0% | ? | >57 | 3%
CCC1=C(C[C@H]2NCCc3ccccc32)C[C@@H]2c3cc(OC)c(OC)cc3CCN2C1 | -17%[11.4 µM] | 10%[11.4 µM] | 1%[11.4 µM] | 3%[11.4 µM] | · | 1%[11.5 µM]
Cc1ccc2nc(-c3ccc(SCC(=O)O)nc3)[nH]c2c1 | 1% | 32µM* | -27% | ? | · | 7%
CN(C)c1ncc2nc(-c3ccc(Cl)cc3)c(=O)n(C3CC3)c2n1 | -9% | ? | -2%[11.4 µM] | 29% | · | 11%
CCOC(=O)C1CCN(S(=O)(=O)c2cccc(-c3cn4ccccc4n3)c2)CC1 | -11% | 25µM* | -2% | 25% | >57 | ?
COc1ccccc1NC(=O)N(Cc1ccco1)Cc1cc2ccc(C)c(C)c2[nH]c1=O | -25% | 0% | -3% | 1% | >57 | -20%
CCc1cc2c(=O)c(-c3nc4ccccc4[nH]3)coc2c(CN2CCC(C)CC2)c1O | 16% | -17% | 7% | 10% | · | -17%
COc1ccc2c(c1OC)C(=O)N1C(C(=O)O)Cc3c([nH]c4ccccc34)C21 (stereo not given) | -6% | 32µM* | 1% | 18% | · | -8%
COc1cccc(CC(NC(C)=O)C(=O)NC2CCN(c3nc(C)cc(C)c3C#N)CC2)c1OC (stereo not given) | -2% | 25µM* | 2% | 15% | >57 | -13%
CN(C)CCCNCCCN | 23% | 7% | · | 6% | · | 9%
Cc1ccc2c(N)c(C)ccc2c1 | -3% | 25µM* | -1% | ? | >57 | -26%
Cc1cc(NCCCN2CCOCC2)n2ncc(-c3ccccc3)c2n1 | 1% | -15% | 13µM* | 69% | · | 18%
N#Cc1nc(COc2ccccc2Cl)oc1NCc1ccc(F)cc1 | · | · | 4%[25.5 µM] | · | >26 | ·
CC(C)Cn1cc(C(=O)NCc2cccs2)c2c3ccccc3n(C)c2c1=O | -5% | -15% | -5% | -1% | >57 | -7%
N/C(CC/C(N)=N/O)=N\O | -2%[11.4 µM] | 1%[11.4 µM] | 2%[11.4 µM] | 9%[11.4 µM] | · | -3%[11.5 µM]
N#CCc1c(C#N)c(N)nc(N2CCN(S(=O)(=O)c3ccccc3)CC2)c1C#N | -8% | 25µM* | -2% | 32µM* | · | ?
COc1ccc(-c2cc(-c3ccccc3)nc(N3CCCC3)n2)cc1OC | -9%[11.4 µM] | 32µM* | 1% | i[11.4 µM] | · | 30%
Nc1ccc(C(=O)O)c(O)c1 | 0% | -3% | -23%[25.5 µM] | · | >26 | 39%
CCc1nc(NC2CCCCC2)c(C#N)c2c1COC(C)(C)C2 | · | · | -1%[25.5 µM] | · | >26 | ·
COC(=O)c1[nH]c2ccc(Cl)cc2c1NC(=O)CCN1CCN(C2CCCCC2)CC1 | 1% | ? | 3% | -7% | >57 | -10%
SMILES | 15-hLO inh | HSD17B inh | Luciferase inh | HADH2 inh | Bst PK mod | ERK AVP block
CN(Cc1ccco1)c1ccnc(-c2cccnc2)n1 | -22% | -14% | 2%[2.29 µM] | -18% | · | -16%
NC(=O)SCC(=O)Nc1ccc(Cl)cc1 | 25µM* | -11% | · | ? | · | ·
CN1CCN(c2ncncc2-c2ccoc2)CC1 | 32µM* | -23% | 0%[2.29 µM] | -26% | · | -13%
CCCc1cc(C(=O)Nc2sc(C)c(C)c2C(=O)OCC)no1 | -10% | 32µM* | 1% | ? | · | 13%
Cc1ccc(NC(=O)c2cc(-c3ccco3)on2)cc1C | -9% | 25µM* | -17% | -22% | >57 | 5%
CN(C)CCNC(=O)c1cc2c(=O)n(C)c3ccccc3c2n1C | -6% | ? | 5% | ? | · | 2%
O=C(Nc1ccccc1N1CCCC1)c1ccc2c(c1)OCO2 | ? | -2% | -2% | -6% | >57 | ?
O=C1[C@H]2[C@H]3[C@H](O)[C@H](O)C/C(=N/OC[C@@H](O)COCc4ccco4)[C@@H]3CC[C@@H]2C(=O)N1c1cccc(Oc2ccccc2)c1 | 6%[11.4 µM] | -4%[11.4 µM] | 0%[11.4 µM] | 6%[11.4 µM] | · | 11%[11.5 µM]
CC(C)CO/N=C1/C[C@@H](O)[C@@H](O)[C@@H]2[C@@H]3C(=O)N(Cc4ccccc4)C(=O)[C@H]3CC[C@@H]12 | -5%[11.4 µM] | 2%[11.4 µM] | 0%[11.4 µM] | 0%[11.4 µM] | · | 19%[11.5 µM]
Cc1cc(NC(=O)Cc2cccs2)no1 | ? | 25µM* | 0% | 25µM* | >57 | -21%
COc1cc2c(cc1OC)-c1cc(=Nc3c(C)cc(C)cc3C)n(C)c(=O)n1CC2 | ? | -7% | -2% | 4% | · | 6.3µM*
COc1ccc(-c2cnnn2-c2ccc(NC(=O)c3ccco3)cc2)cc1OC | 0% | 4% | 0% | -7% | >57 | 16µM*
COc1ccc(-c2nc(C#N)c(NC(C)c3ccccc3)o2)cc1OC (stereo not given) | -14% | 25µM* | -2% | ? | >57 | 16µM*
Cc1ccc(/C=c2\sc3nc(-c4cccnc4)nn3c2=O)cc1 | -1% | ? | 7.9µM* | -13% | · | 15%
O=C1C=CC(=O)c2c(O)c(Cl)c(Cl)c(O)c21 | 1µM* | 3.2µM* | · | · | · | ?
CC1=CC(C)(C)Nc2ccc(C)cc21 | -30% | 32µM* | 4% | 32µM* | >57 | 2%
O=c1c2ccccc2ncn1Cc1nc2ccccc2s1 | 8% | 7% | -37% | -3% | i | -18%
Fc1ccc(-c2cc(C(F)(F)F)nc(N3CCCCC3)n2)cc1 | -17% | 25µM* | 0% | -9% | >57 | 47%
N#Cc1c(-c2cccs2)cc(-c2cccnc2)nc1N | -1% | 32µM* | 0% | 13µM* | · | -28%
CCCCc1cc(=O)oc2cc(C)c(CN3CCCC3)c(O)c12 | 13µM* | 16µM* | 0% | 25µM* | >57 | -9%
O=C(Nc1ccc2c(c1)OCO2)c1ccc(Br)s1 | ? | 5% | 13µM* | 8% | ? | ?
COCCNc1nc(-c2ccccc2OC)nc2ccccc12 | ? | -26% | -1%[2.29 µM] | ? | · | -14%
CC1(C)CC(=O)C2=C(C1)N(CCN1CCOCC1)C1=C(C(=O)CC(C)(C)C1)C2c1ccc(Cl)cc1 | 2% | 7.9µM* | 0% | ? | >57 | 3%

High-throughput results deposited in PubChem BioAssay by National Center for Advancing Translational Sciences (NCATS).
